Compound activity from PubChem BioAssay.
A340 absorber = compound absorbs light at 340 nm | compound absorbance at 340 nm, fold over control | fold change at 10 µM | 65,000 tested, under 10 active | AID 708;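 active means at 10 µM dose, initial 340 nm absorbance at least 2 fold that of control wells; inactive means change under 2 fold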;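 further: initial absorbance extrapolated from kinetic A340 decline of NADH oxidation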
Spn DPM-DC inh = blocks S. pneumoniae diphosphomevalonate decarboxylase. AID 556. calls only at 10 µM. 0.49% of 65,000 active. purified DPM-DC, PK/LDH coupled NADH fluorescence;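 active means the 320 compounds with the highest percent inhibition in the single-dose primary screen, excluding strongly autofluorescent ones, cut at about 32% in these data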;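 further: kinetic rate of NADH fluorescence loss reporting ADP formed by the decarboxylase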
Spn MK inh = S. pneumoniae mevalonate kinase inhibition; inhibition, % at 10 µM; AID 555; 0.48% of 65,000 active; purified MK, PK/LDH-coupled NADH absorbance 340 nm;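 active means ranked among the strongest by inhibition in the single 10 µM screen, a fixed top-ranked set picked for dose follow-up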
Fluor 339 460 = intrinsic fluorescence of library compounds, ex339/em460 – biochemical, MLSMR library, data from DPM-DC assay, artefact control, profiling panel; compound autofluorescence, ex339/em460 nm, NADH buffer; hits give high values; 1 = no-compound wells, NADH background; 5.5% of 65,000 active; fluorescence fold increase at 10 µM;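 active means at 10 µM, mean starting fluorescence two-fold or more over control wells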;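 further: signal is the first read of a kinetic run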
NADH coupling = blocks coupling enzymes of NAD/NADH assays; 0.02% of 65,000 active; IC50, µM (series often up to 10 µM), without a hit: at the top dose inhibition; AID 774; coupled PK/LDH NADH assays, four targets;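 active means single-dose screening hits from any of four coupled enzyme assays that gave an IC50 when retested across doses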;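 further: the DPM-DC format reads NADH fluorescence rather than 340 nm absorbance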
PMK inhibit = blocks S. pneumoniae phosphomevalonate kinase | purified PMK, PK/LDH-coupled NADH absorbance 340 nm | AID 539 | inhibition, % at 10 µM | 0.49% of 65,000 active;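 active means top-ranked compounds by inhibition in the single 10 µM screen, taking a fixed number of the strongest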;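 further: 0% = full reaction with DMSO carrier and 100% = background rate without enzyme reaction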
The depositor's hits bear a star. Compounds with a hit are over-represented: about 6.3% of the library has one in this group of screens.

How did COc1cc(CCC(=O)N2CCN(c3ccc(N4CCOCC4)nn3)CC2)cc(OC)c1OC do in these assays?
A340 absorber: 1; Spn MK inh: 8; Fluor 339 460: 2.2*; NADH coupling: 12%; PMK inhibit: 15

How did COc1nc(-c2ccc(Cl)cc2)ccc1-c1noc(-c2ccncc2)n1 do in these assays?
A340 absorber: 1; Spn DPM-DC inh: inactive; Spn MK inh: 13; Fluor 339 460: 2.8*; NADH coupling: 7%; PMK inhibit: 11

How did Nc1nc(-c2cccs2)c(NC(=O)c2ccccc2)s1 do in these assays?
A340 absorber: 1; Spn DPM-DC inh: inactive; Spn MK inh: 5; Fluor 339 460: 1.1; NADH coupling: 6%; PMK inhibit: 12

Results for O=C(CSc1ncnc2c1oc1ccccc12)NCc1ccco1 ?
A340 absorber: 0.99; Spn DPM-DC inh: inactive; Spn MK inh: 6; Fluor 339 460: 1.1; NADH coupling: 4%; PMK inhibit: 11

What do the screens show for `Cc1ccc(C2C(C#N)=C(N)Oc3nc(-c4ccccc4)[nH]c32)o1` (configuration not stated)?
A340 absorber: 1; Spn DPM-DC inh: inactive; Spn MK inh: 6; Fluor 339 460: 1.1; NADH coupling: 5%; PMK inhibit: 10

How did COc1ccc(CCn2c(=N)c(C#N)cc3c(=O)n4ccccc4nc32)cc1 do in these assays?
A340 absorber: 1; Spn DPM-DC inh: inactive; Spn MK inh: 10; Fluor 339 460: 1.3; NADH coupling: 4%; PMK inhibit: 1

What do the screens show for `CCN1CCN(c2cc(C)c3cc(NC(=O)Cc4ccc(OC)c(OC)c4)ccc3n2)CC1`?
A340 absorber: 1.1; Spn MK inh: 2; Fluor 339 460: 2.1*; NADH coupling: 1%; PMK inhibit: 0

How did CCCCCNC(=O)c1c(N)n(/N=C/c2ccco2)c2nc3ccccc3nc12 do in these assays?
A340 absorber: 1; Spn DPM-DC inh: inactive; Spn MK inh: 5; Fluor 339 460: 1.5; NADH coupling: 4%; PMK inhibit: 8

What do the screens show for `CCOC(=O)c1cnc2cc3c(cn2c1=O)CCCC3`?
A340 absorber: 1.1; Spn MK inh: 5; Fluor 339 460: 5*; NADH coupling: 11%; PMK inhibit: 16

How did CCc1cc2c(=O)c(Oc3ccccc3)c(C)oc2cc1O do in these assays?
A340 absorber: 1.1; Spn MK inh: 4; Fluor 339 460: 2.2*; NADH coupling: 2%; PMK inhibit: 0

What do the screens show for `Cc1c(-c2ccccc2)c(P(=O)(N2CCOCC2)N2CCOCC2)c2ccccn12`?
A340 absorber: 1; Spn MK inh: 0; Fluor 339 460: 5*; NADH coupling: 6%; PMK inhibit: 12

What do the screens show for `CCCn1c(=S)[nH]c2cc(C(=O)NCC3CCCO3)ccc2c1=O` (configuration not stated)?
A340 absorber: 1.1; Spn DPM-DC inh: inactive; Spn MK inh: 7; Fluor 339 460: 1.1; NADH coupling: 4%; PMK inhibit: 5

Results for COCCN1Cc2cccc(C(=O)Nc3ccc(S(=O)(=O)N4CCCCCC4)cc3)c2C1=O ?
A340 absorber: 0.99; Spn DPM-DC inh: inactive; Spn MK inh: 9; Fluor 339 460: 1.4; NADH coupling: 11%; PMK inhibit: 22

What do the screens show for `Cc1ccc(C(=O)CSc2nnc(CNc3nc(-c4ccccc4)cs3)n2C)cc1`?
A340 absorber: 1; Spn DPM-DC inh: inactive; Spn MK inh: 9; Fluor 339 460: 1.1; NADH coupling: 10%; PMK inhibit: 21

What do the screens show for `Cn1c(=O)[nH]c(=O)c2c1nc(Br)n2CCSc1nc2ccccc2o1`?
A340 absorber: 1; Spn DPM-DC inh: inactive; Spn MK inh: 10; Fluor 339 460: 1.1; NADH coupling: 5%; PMK inhibit: 5

What do the screens show for `CC1CCN(c2nc(-c3ccco3)c3c(c2C#N)CC(C)(C)OC3)CC1`?
A340 absorber: 1.1; Spn MK inh: 7; Fluor 339 460: 2.1*; NADH coupling: 11%; PMK inhibit: 15

How did c1ccc(-c2noc(-c3cccc4ccccc34)n2)cc1 do in these assays?
A340 absorber: 1; Spn DPM-DC inh: inactive; Spn MK inh: 8; Fluor 339 460: 2.5*; NADH coupling: 8%; PMK inhibit: 11

What do the screens show for `COc1ccc(-n2c(C)cc(C(=O)Cn3c(NCCO)nc4ccccc43)c2C)cc1`?
A340 absorber: 1; Spn DPM-DC inh: inactive; Spn MK inh: 2; Fluor 339 460: 1.1; NADH coupling: 7%; PMK inhibit: 11
